In PubChem BioAssay (Tox21):
Several values for one entry are separate records, joined by “and”; a condition that tells them apart may be missing. Equal entries are not always repeated. Inconclusive results are not listed. Activity calls are given as the source filed them. Unless noted, the call rests on the fitted dose curve; in most records, active means well fitted curve in the direction sought with a large enough effect in the repeat runs; inconclusive means weak or mixed curves; inactive means no such curve, though single readings can be large; an effect the other way counts as inactive or inconclusive.

Tests used:
[1] = qHTS assay for small molecules that induce genotoxicity in human embryonic kidney cells expressing luciferase-tagged ATAD5 (AID 651632); further: nearly all actives have a fitted effect of over 15% in size
Procedure, shortened: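 A rise in luciferase signal from ATAD5-tagged HEK293T cells marks genetic stress. Cells were exposed to compounds for 16 hr at 37C, 5% CO2, then luciferase was quantified after a 30 min room-temperature incubation with Amplite.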

[2] = qHTS assay for small molecule disruptors of the mitochondrial membrane potential - cell viability (AID 720634; calls by dose curve;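 further: human HepG2 liver cancer cells; series mostly up to about 83 µM; nearly all actives have a fitted effect of over 20% in size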)
Procedure, shortened: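 Cytotoxicity was quantified from ATP content by CellTiter-Glo luminescence in the same wells as the MMP dye read-out. HepG2 (2,000 cells/well) were plated overnight and exposed to compounds for 1 hr at 37 C.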

[3] = qHTS assay to test for compound auto fluorescence at 535 nm (green) in HepG2 cells (AID 720675)
[4] = qHTS assay to test for compound auto fluorescence at 590 nm (red) in HEK293 cells (AID 720679)
Procedure, shortened: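 HEK293 cells (2,000/well, 10% dialyzed FBS) attached 4-5 hr, then dosed with compound or DMSO and incubated overnight at 37C, 5% CO2. Red fluorescence read at 540/590 nm, Rose Bengal sodium as reference fluorophore.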

[5] = qHTS assay to test for compound auto fluorescence at 460 nm (blue) in HEK293 cell free culture (AID 720681)
Procedure, shortened: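 Blue fluorescence (Ex 405/Em 460 nm, triamterene-equivalent) was read immediately after pin transfer of compound or DMSO into medium (DMEM, 10% FBS) without cells.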

[6] = qHTS assay to test for compound auto fluorescence at 535 nm (green) in HEK293 cell free culture (AID 720682)
Procedure, shortened: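 Each library compound, or DMSO control, is added by pintool to medium alone, comprising DMEM and 10% FBS. Emission at 535 nm following 485 nm excitation is quantified against fluorescein.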

[7] = qHTS assay to test for compound auto fluorescence at 590 nm (red) in HepG2 cell free culture (AID 720684)
Procedure, shortened: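 No cells present: MEM + 10% FBS only. Compound pinned in, red label read (540/590 nm). Activity = fluorescence equivalent to Rose Bengal sodium.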

[8] = qHTS assay to test for compound auto fluorescence at 460 nm (blue) in HepG2 cell free culture (AID 720685)
Procedure, shortened: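 Cell-free plates of MEM plus 10% FBS received 23 nL compound or DMSO vehicle; blue-channel (405/460 nm) intensity scored against triamterene as reference fluorophore.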

[9] = qHTS assay to test for compound auto fluorescence at 535 nm (green) in HepG2 cell free culture (AID 720686)
[10] = qHTS assay to test for compound auto fluorescence at 460 nm (blue) in HepG2 cells (AID 720687)
Procedure, shortened: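 Blue-channel autofluorescence (Ex/Em 405/460 nm, triamterene-equivalent) was measured after 1 hr compound exposure at 37 C, 5% CO2. Cells were HepG2, plated overnight at 37 C in MEM plus 10% FBS.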

[11] = qHTS assay to identify small molecule antagonists of the androgen receptor (AR) signaling pathway using the MDA cell line - cell viability counter screen (AID 743041; further: nearly all actives have a fitted effect of over 45% in size)
Procedure, shortened: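 Using the breast carcinoma line MDA-kb2 AR-luc, test chemicals were co-incubated with R1881 for 16 h; CellTiter-Fluor reagent, added at 15.5 h, provided a fluorescence measure of live cells.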

[12] = qHTS assay to identify small molecule antagonists of the estrogen receptor alpha (ER-alpha) signaling pathway using the BG1 cell line - cell viability counter screen (AID 743081);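 further: compound given together with 17beta-estradiol as the ER stimulus; series mostly up to about 70 µM; nearly all actives have a fitted effect of over 45% in size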
[13] = molecular target: Aromatase (Homo sapiens) (UniProt P11511); experiment: qHTS assay to identify aromatase inhibitors (AID 743083); further: series mostly up to about 70 µM; nearly all actives have a fitted effect of over 55% in size
Sequence of Aromatase (Homo sapiens) (P11511 whole entry, looked up): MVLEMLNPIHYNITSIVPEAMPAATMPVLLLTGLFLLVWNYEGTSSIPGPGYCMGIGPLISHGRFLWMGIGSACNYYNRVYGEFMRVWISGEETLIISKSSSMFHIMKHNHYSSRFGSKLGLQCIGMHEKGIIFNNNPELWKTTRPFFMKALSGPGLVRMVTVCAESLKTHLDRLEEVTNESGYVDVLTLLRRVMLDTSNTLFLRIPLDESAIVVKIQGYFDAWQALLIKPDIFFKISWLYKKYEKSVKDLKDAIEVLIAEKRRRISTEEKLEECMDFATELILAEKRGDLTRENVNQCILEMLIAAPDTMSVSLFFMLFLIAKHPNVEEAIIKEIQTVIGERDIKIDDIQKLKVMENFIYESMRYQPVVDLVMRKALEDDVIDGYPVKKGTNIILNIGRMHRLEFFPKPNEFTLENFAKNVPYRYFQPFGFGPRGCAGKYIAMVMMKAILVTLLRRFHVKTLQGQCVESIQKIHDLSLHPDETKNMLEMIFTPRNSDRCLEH

[14] = qHTS assay to identify aromatase inhibitors - cell viability counter screen (AID 743084);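 further: cells stimulated with testosterone during compound exposure; nearly all actives have a fitted effect of over 55% in size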
[15] = molecular target: Aryl hydrocarbon receptor (Homo sapiens) (UniProt P35869); experiment: qHTS assay to identify small molecule that activate the aryl hydrocarbon receptor (AhR) signaling pathway (AID 743085);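 further: HG2L7.5c1 human HepG2 liver cells with stably integrated DRE-driven firefly reporter; series mostly up to about 70 µM; nearly all actives have a fitted effect of over 15% in size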
Sequence of Aryl hydrocarbon receptor (Homo sapiens) (P35869 whole entry, looked up): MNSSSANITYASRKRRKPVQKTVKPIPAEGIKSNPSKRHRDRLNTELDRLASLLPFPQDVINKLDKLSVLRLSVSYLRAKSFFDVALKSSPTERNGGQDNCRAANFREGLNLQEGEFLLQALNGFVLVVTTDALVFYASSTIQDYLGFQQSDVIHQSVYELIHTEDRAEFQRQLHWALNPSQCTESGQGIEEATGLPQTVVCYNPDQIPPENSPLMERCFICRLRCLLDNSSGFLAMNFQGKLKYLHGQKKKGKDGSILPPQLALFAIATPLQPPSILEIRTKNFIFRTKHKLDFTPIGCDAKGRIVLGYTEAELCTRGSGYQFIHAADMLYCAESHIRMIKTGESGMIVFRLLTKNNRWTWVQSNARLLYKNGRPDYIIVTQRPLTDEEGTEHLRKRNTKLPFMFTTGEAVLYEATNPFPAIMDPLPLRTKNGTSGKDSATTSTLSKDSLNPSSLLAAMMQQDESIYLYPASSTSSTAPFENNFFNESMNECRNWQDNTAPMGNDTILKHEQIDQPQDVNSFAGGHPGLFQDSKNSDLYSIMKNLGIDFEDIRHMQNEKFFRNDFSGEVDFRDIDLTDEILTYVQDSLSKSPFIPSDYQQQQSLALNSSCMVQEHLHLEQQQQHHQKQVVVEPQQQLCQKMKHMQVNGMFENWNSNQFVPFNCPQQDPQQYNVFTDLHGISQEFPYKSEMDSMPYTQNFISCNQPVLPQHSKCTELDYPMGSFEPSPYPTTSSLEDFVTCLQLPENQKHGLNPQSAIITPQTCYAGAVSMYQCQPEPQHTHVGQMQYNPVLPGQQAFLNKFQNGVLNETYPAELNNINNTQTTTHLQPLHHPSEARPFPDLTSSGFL
Procedure, shortened: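 Stably transfected human liver carcinoma cells (HG2L7.5c1; 20 DRE-firefly luciferase) were incubated 5 h, dosed, and kept 24 h at 37C. Agonism was scored from increased luciferase luminescence.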

[16] = qHTS assay to identify small molecule phospholipidosis (PLD) inducers (AID 1259344; active means well fitted curve in the direction sought with a large enough effect; an effect the other way counts as inactive or inconclusive)
Procedure, shortened: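 Accumulated phospholipid, stained red by LipidTOX during 24 h compound treatment of HepG2 cells at 37 C, is quantified from images as pit number and intensity, normalised per cell using Hoechst-stained nuclei.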

[17] = molecular target: Nuclear receptor subfamily 1 group I member 2 (Rattus norvegicus) (UniProt Q9R1A7); experiment: Rat pregnane X receptor (rPXR) activation by small molecules, qHTS assay (AID 1346983); settings: rPXR luciferase reporter cells, One-Glo luminescence, 24 h; max activation: stronger effect = higher value; further: nearly all actives have a fitted effect of over 20% in size
Sequence of Nuclear receptor subfamily 1 group I member 2 (Rattus norvegicus) (Q9R1A7 whole entry, looked up): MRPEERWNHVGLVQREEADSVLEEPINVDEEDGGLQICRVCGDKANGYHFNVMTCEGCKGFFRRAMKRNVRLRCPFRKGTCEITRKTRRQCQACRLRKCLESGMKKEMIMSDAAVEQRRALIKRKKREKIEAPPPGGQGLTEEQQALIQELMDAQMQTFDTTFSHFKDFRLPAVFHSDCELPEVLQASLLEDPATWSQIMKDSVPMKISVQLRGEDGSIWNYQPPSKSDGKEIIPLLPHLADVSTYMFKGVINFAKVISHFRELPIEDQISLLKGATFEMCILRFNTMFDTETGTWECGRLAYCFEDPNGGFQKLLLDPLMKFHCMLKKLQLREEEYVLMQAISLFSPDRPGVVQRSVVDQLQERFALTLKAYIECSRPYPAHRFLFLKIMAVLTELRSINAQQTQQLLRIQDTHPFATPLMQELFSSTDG
Procedure, shortened: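 Luminescent readout (One-Glo luciferase, 30 min room temperature) followed 24 hr compound treatment at 37 C of rPXR cells plated 2,000 per well and preincubated 5hr; qHTS format with compounds delivered in DMSO.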

[18] = qHTS assay to identify small molecule antagonists of the androgen receptor (AR) signaling pathway - cell viability counter screen (AID 743033; further: nearly all actives have a fitted effect of over 45% in size)
[19] = qHTS assay to identify small molecule antagonists of the estrogen receptor alpha (ER-alpha) signaling pathway - cell viability counter screen (AID 743074; calls by dose curve;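 further: HEK293 cells carrying ER-alpha-UAS-bla reporter stimulated with 17beta-estradiol; nearly all actives have a fitted effect of over 45% in size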)
[20] = qHTS assay for small molecule agonists of the p53 signaling pathway - cell viability (AID 651633; calls by dose curve;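 further: p53RE-bla HCT reporter cells with a stable beta-lactamase p53 reporter; series mostly up to about 83 µM; nearly all actives have a fitted effect of over 30% in size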)
Procedure, shortened: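 Viability counter-read: CellTiter-Glo luminescence (30 min, room temperature) in the same p53RE-bla plates. These plates had been exposed to compounds for 16 h at 37 C.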
On the % scale 0 is the no-effect control and ±100 the full control effect.

CCCCCCC(=O)O[C@H]1CC[C@H]2[C@@H]3CC[C@H]4CC(=O)C=C(C)[C@]4(C)[C@H]3CC[C@]12C
inactive: Potency [1] | Potency [2] | Potency [3] | outcome [4] | Potency [5] | Potency [6] | outcome [7] | Potency [8] | Potency [9] | Potency [10] | Potency [11] | Potency [12] | Potency [13] | Potency [14] | Potency [15] | Potency [16] | max activation [17] -2.7%

CCCC(C)C1(CC)C(=O)NC(=O)NC1=O (centres undefined)
inactive: Potency [1] | Potency [2] | Potency [3] | outcome [4] | Potency [5] | Potency [6] | outcome [7] | Potency [8] | Potency [9] | Potency [10] | Potency [18] | Potency [11] | Potency [19] | Potency [12] | Potency [13] | Potency [14] | Potency [15] | Potency [16] | max activation [17] -2.06%

C[C@]12CC[C@H]3[C@@H](CCC4=C(Cl)C(=O)CC[C@@]43C)[C@@H]1CC[C@@H]2O
inactive: Potency [1] | Potency [20] | Potency [2] | Potency [3] | outcome [4] | Potency [5] | Potency [6] | outcome [7] | Potency [8] | Potency [9] | Potency [10] | Potency [18] | Potency [11] | Potency [19] | Potency [12] | Potency [13] | Potency [14] | Potency [15] | Potency [16] | max activation [17] -0.226%

NC1=NC(=O)N2CC12 (centres undefined)
inactive: Potency [1] | Potency [20] | Potency [2] | Potency [3] | outcome [4] | Potency [5] | Potency [6] | outcome [7] | Potency [8] | Potency [9] | Potency [10] | Potency [18] | Potency [11] | Potency [19] | Potency [12] | Potency [13] | Potency [14] | Potency [15] | Potency [16] | max activation [17] -1.23%

CN1c2ccccc2C(NCCCCCCC(=O)O)c2ccc(Cl)cc2S1(=O)=O (centres undefined)
inactive: Potency [1] | Potency [20] | Potency [2] | Potency [3] | outcome [4] | Potency [5] | outcome [7] | Potency [8] | Potency [9] | Potency [10] | Potency [18] | Potency [11] | Potency [19] | Potency [12] | Potency [13] | Potency [14] | Potency [15] | Potency [16] | max activation [17] -2.51%

CC(=O)OC1CN2CCC1CC2 (centres undefined)
inactive: Potency [1] | Potency [20] | Potency [2] | Potency [3] | outcome [4] | Potency [5] | outcome [7] | Potency [8] | Potency [9] | Potency [10] | Potency [18] | Potency [11] | Potency [19] | Potency [12] | Potency [13] | Potency [14] | Potency [15] | Potency [16] | max activation [17] -0.436%

C[N+]1([O-])[C@@H]2CC[C@H]1CC(OC(=O)C(CO)c1ccccc1)C2 (some centres undefined)
inactive: Potency [1] | Potency [20] | Potency [2] | Potency [3] | outcome [4] | Potency [5] | Potency [6] | outcome [7] | Potency [8] | Potency [9] | Potency [10] | Potency [18] | Potency [11] | Potency [19] | Potency [12] | Potency [13] | Potency [14] | Potency [15] | Potency [16] | max activation [17] -0.187% and -0.592%

O[C@H]1[C@H]2[C@H](O)CCCN2C[C@H]1O
inactive: Potency [1] | Potency [20] | Potency [2] | Potency [3] | outcome [4] | Potency [5] | outcome [7] | Potency [8] | Potency [9] | Potency [10] | Potency [18] | Potency [11] | Potency [19] | Potency [13] | Potency [14] | Potency [15] | Potency [16] | max activation [17] -2.82%

CC(C)(O)[C@@H]1[C@H]2OC(=O)[C@@H]1[C@]1(O)C[C@H]3O[C@]34C(=O)O[C@H]2[C@]14C
inactive: Potency [1] | Potency [20] | Potency [2] | Potency [3] | outcome [4] | Potency [5] | Potency [6] | outcome [7] | Potency [8] | Potency [9] | Potency [10] | Potency [18] | Potency [11] | Potency [19] | Potency [12] | Potency [16] | max activation [17] -2.48%

C[C@@H]([C@H](O)c1ccccc1)N(C)C
inactive: Potency [1] | Potency [20] | Potency [2] | Potency [3] | outcome [4] | Potency [5] | Potency [6] | outcome [7] | Potency [8] | Potency [9] | Potency [10] | Potency [18] | Potency [11] | Potency [19] | Potency [12] | Potency [13] | Potency [14] | Potency [15] | Potency [16] | max activation [17] -2.62%

O=C1CCCCC1CN1CCCCC1 (centres undefined)
inactive: Potency [1] | Potency [20] | Potency [2] | Potency [3] | outcome [4] | Potency [5] | Potency [6] | outcome [7] | Potency [8] | Potency [9] | Potency [10] | Potency [18] | Potency [11] | Potency [19] | Potency [12] | Potency [13] | Potency [14] | Potency [15] | Potency [16] | max activation [17] -4.76%
